This passage reports inhibition results from PubChem BioAssay AID652134 (The Scripps Research Institute Molecular Screening Center, 2013).

Hit rate of the full screen: of about 2,400 compounds, about 2,100 (88%) were called active. The set was probably picked from earlier hits. A selection follows. A number with no mark means an inactive call.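 How the source made its calls: active means inhibition above the average of every tested compound plus 3 SD (cut at about 3.8% in these data); inactive means the rest.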

The test deals with Nuclear receptor subfamily 0 group B member 1 (Homo sapiens) (UniProt P51843). As to the kind of experiment: DAX1 (NR0B1) inhibitors relieving SF-1 repression, confirmation, cell-based, luminescence, HEK293T, full-length DAX-1, SF-1 activated StAR promoter (AID 652134). The conditions noted are these: HEK293T StAR-promoter luciferase reporter, SF-1/DAX-1 repression; at 6.8 µM; hits give high values. For orientation: A reporter such as luciferase makes a cellular process visible.
Sequence of Nuclear receptor subfamily 0 group B member 1 (Homo sapiens) (P51843 whole entry, looked up): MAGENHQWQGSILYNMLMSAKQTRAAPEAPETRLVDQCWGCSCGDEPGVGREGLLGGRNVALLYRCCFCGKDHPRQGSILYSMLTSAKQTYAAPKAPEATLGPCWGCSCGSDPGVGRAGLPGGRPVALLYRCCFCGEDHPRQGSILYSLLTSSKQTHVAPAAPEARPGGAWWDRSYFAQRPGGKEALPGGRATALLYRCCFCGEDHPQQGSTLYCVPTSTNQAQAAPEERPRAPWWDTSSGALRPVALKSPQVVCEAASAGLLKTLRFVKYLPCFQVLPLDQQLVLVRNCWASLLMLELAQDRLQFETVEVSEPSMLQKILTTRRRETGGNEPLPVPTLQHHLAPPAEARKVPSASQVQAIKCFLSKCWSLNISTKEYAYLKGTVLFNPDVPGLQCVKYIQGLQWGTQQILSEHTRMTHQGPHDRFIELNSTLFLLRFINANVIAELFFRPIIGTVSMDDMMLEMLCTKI
In general, inhibition refers to the change of the read-out against control, counted positive when it falls. Regarding `CN1CCN(C(=O)c2ccc(-c3ccc(Br)cc3)o2)CC1`, the inhibition was 6.02% (active). Then `O=C(Nc1ccn(Cc2ccccc2)n1)c1n[nH]c([N+](=O)[O-])c1Cl`, with 10.4% (active). Then `O=C(c1cnn(-c2ccc(Cl)cc2)c1)c1ccccc1O`, with 11.7% (active); and `O=C(Nc1ccc2c(c1)CCC2)c1ccc(Br)s1`, with 15.1% (active); and `COc1ccc(-c2csc(Nc3ccccn3)n2)cc1`, with 12.8% (active).

In the case of `CC(C)(C)c1csc(NC2=NS(=O)(=O)c3ccccc32)n1`, the inhibition is 11.5% (active). For the compound `CC(C)c1ccc(Nc2ncccc2C#N)cc1`, the inhibition is 5.79% (active).

Regarding `O=C(Nc1ccc(NC(=O)c2cccs2)cn1)c1ccco1`, the inhibition is 12.9% (active). Consider `CCOc1ccc(S(=O)(=O)Nc2cccc(C(=O)NCC3(N4CCCCC4)CCCCC3)c2)cc1`, for which the inhibition was 8.51% (active). Next, `CCCc1cc(C(=O)Nc2ccc(C(=O)OC)cc2)cs1`: 3.03%; `COc1ccc2nc(-c3ccccn3)ccc2c1`: 12.2% (active). Then `CCOC(=O)c1c(S(=O)(=O)Nc2ccc(CN3CCC(C)CC3)cc2)c(C)n(C)c1C`, with 4.2% (active); and `Cc1c(C(=O)Nc2ccccn2)oc2ccc(Br)cc12`, with 12.8% (active); and `Cc1ccc(N/C=C/C(=O)c2ccccc2)cc1C`, with 10.3% (active). Next, `Cc1ccccc1Nc1nc(N)nc(CSc2ccccc2)n1`: 19.3% (active). On to `O=c1c2c(nc3n1CCCCC3)sc1c(O)cccc12`, for which the inhibition was 16.3% (active). Next, `CC1CCN(C(=O)COC(=O)c2cc(=O)[nH]c3ccccc23)CC1`: 9.14% (active); `COc1ccc(CCNC(=O)COC(=O)Cc2ccccc2F)cc1`: 0.17%.

With `Fc1ccc2cnc(-c3ccccc3)cc2c1`, the inhibition was 6.65% (active).

For `COc1ccc(CCOC2OC(CO)C(OC(=O)/C=C/c3ccc(O)c(OC)c3)C(O[C@H]3O[C@@H](C)[C@H](O)[C@@H](O)[C@H]3O)C2O)cc1O` (stereo partly specified), the inhibition was 2.5%. Then `Brc1ccc2nc(N3CCCC3)sc2c1`, with 7.35% (active); and `CC1CCCN(c2ccc(C(=O)NCCc3ccccc3)cn2)C1` (stereo unspecified), with 7.54% (active); and `O=C(NCCc1ccc(F)cc1)c1ccc2nccnc2c1`, with 12.4% (active). In the case of `O=C(CCc1ccccc1)Nc1ncc([N+](=O)[O-])s1`, the inhibition was 3.12%.

As for `Cc1cc(N)n2nc(-c3ccc(C(C)(C)C)cc3)cc2n1`, the inhibition is 13.7% (active). Then `CN1OC[C@@H]2CN[C@H](c3ccc(-c4ccccc4)cc3)C[C@@H]21`, with 8.84% (active); and `Cc1cc(OCc2cc(C(=O)NCc3cc(C(C)C)no3)no2)cc(C)c1Cl`, with 6.04% (active).

For the compound `O=C(Nc1ccccc1)Nc1nc2ccccc2s1`, the inhibition is 14.6% (active).

For the compound `Cc1ccc(-c2nc3ccc(Br)cn3c2Cc2ccccc2C(F)(F)F)cc1`, the inhibition was 5.68% (active). Then `Cc1ccc(-c2nc3ccccc3[nH]2)cc1N`, with 11.7% (active); and `CC(=O)Nc1cccc(C(=O)OCC(=O)c2ccc3c(c2)OCO3)c1`, with 14.1% (active).

On to `COc1ccc2nc(SCc3ccccc3)nc(C)c2c1`, for which the inhibition was 20.3% (active).

For `COc1ccccc1CCC(=O)OCC(=O)N1CCN(S(=O)(=O)c2ccc(C)cc2C)CC1`, the inhibition is 1.66%. Then `CCCNC(=O)C1CC(=O)N(c2ccc(OCc3ccccc3)cc2)C1` (stereo unspecified), with 14.4% (active); and `O=c1oc(/C=C/c2ccccc2)nc2ccccc12`, with 11.2% (active).

Regarding `O=C(CSc1cccc[n+]1[O-])c1ccc(-c2ccccc2)cc1`, the inhibition was 3.72% (active). On to `COc1ccc(-c2csc(-c3cccs3)n2)cc1OC`, for which the inhibition is 10.7% (active). Then `O=C(Nc1ncccc1O)c1ccc(S(=O)(=O)N2CCCC2)cc1`, with 10.3% (active). `CC1CCN(CCCNC(=O)CN2C(=O)CSc3ccc(S(=O)(=O)N4CCCCC4)cc32)CC1`: the inhibition was 2.3%. Then `O=C(Nc1ccc2ccccc2c1[N+](=O)[O-])c1ccccc1`, with 8.86% (active); and `O=C(O)c1cccc(N=NN2CCCCCC2)c1`, with 15% (active).

Regarding `CN1CCN(c2ccc(NC(=O)c3ccc4c(c3)OCCO4)cc2Cl)CC1`, the inhibition is 6.62% (active).

On to `Cc1nc(NC(=O)c2ccc3c(c2)OCCO3)ccc1Br`, for which the inhibition was 12.1% (active). Then `COc1ccc(-c2cn3ccsc3n2)cc1`, with 12.2% (active). Next, `O=C(NC(=S)Nc1ccc(Cl)cc1Cl)C1CC1`: 5.19% (active). Then `CC(C)c1ccc(C=NNc2ccc([N+](=O)[O-])cn2)cc1`, with 14.9% (active); and `Cc1ccc(C(=O)NNC(=O)c2ccc3c(c2)OCCO3)cc1`, with 3.83% (active); and `Cc1ccnc(NC(=O)CNC(=O)c2ccccc2)c1`, with 3.68% (active). Regarding `Nc1ccc2nn(-c3ccc(Cl)cc3)nc2c1`, the inhibition is 15.9% (active). Then `CC[C@]1(O)C[C@@H]2CN(CCc3c([nH]c4ccccc34)[C@@](C(=O)OC)(c3cc4c(cc3OC)N(C)[C@H]3[C@@](O)(C(=O)OC)[C@H](OC(C)=O)[C@]5(CC)C=CCN6CC[C@]43[C@@H]65)C2)C1`, with 19.4% (active). Then `O=C(Nc1ncccc1O)c1ccc(C(=O)c2ccccc2)cc1`, with 51.3% (active); and `O=C(c1cc(-c2cccs2)on1)N1CCCCC1`, with 12.9% (active). Then `CCCc1cc(C(=O)Nc2ccc(Cl)cn2)cs1`, with 8.76% (active); and `COc1ccc(-c2cn3ccc(C)cc3n2)cc1`, with 9.6% (active); and `COc1cccc(/C=C/C(=O)Nc2ccc3c(c2)OCCO3)c1`, with 3.84% (active). With `O=C(NCC1(N2CCCCC2)CCCCC1)c1ccc(NS(=O)(=O)c2ccc(F)cc2)cc1`, the inhibition was 9.71% (active). As for `C(=N\Nc1ccc2ccccc2n1)/c1ccc2c(c1)OCO2`, the inhibition was 13.2% (active). Consider `OC(c1ccccc1)c1nc(-c2cnc3ccccc3c2)cs1` (stereo unspecified), for which the inhibition is 13% (active).

Take `Cc1cc(C(=O)NCCc2ccc(Cl)cc2)c(C)o1`: the inhibition is 3.8% (active).

Regarding `CCc1ccc(NC(=O)N2CCc3ccccc3C2)cc1`, the inhibition is 5.01% (active). Take `O=C(N/N=C\C1CC=CCC1)c1ccc(Br)o1` (stereo unspecified): the inhibition is 0.48%. Take `COc1cc(C2c3cc4c(cc3C(O)C3COC(=O)C23)OCO4)cc(OC)c1OC` (stereo unspecified): the inhibition was 19.5% (active).

Consider `CC(C)(O)C#Cc1ccc(CNC[C@H]2O[C@@H](n3cnc4c(=O)[nH]c(N)nc43)[C@H](O)[C@@H]2O)s1`, for which the inhibition is -1.28%. Turning to `C/C(=N\NC(=O)c1ccccc1F)c1ccccn1`, the inhibition was -7.54%.

As to `O=c1c2c(nc3cc(-c4cccc(Cl)c4)[nH]n13)CCCC2`, the inhibition is 22.3% (active).

For `CC[C@]1(O)CC2CN(CCc3c([nH]c4ccccc34)[C@@](C(=O)OC)(c3cc4c(cc3OC)N(C=O)[C@H]3[C@@](O)(C(=O)OC)[C@H](OC(C)=O)[C@]5(CC)C=CCN6CC[C@]43[C@@H]65)C2)C1` (stereo partly specified), the inhibition is 17.7% (active).

For the compound `CNCC(O)c1ccc(O)c(O)c1` (stereo unspecified), the inhibition is 3.72% (active).

In the case of `Cc1csc(SCC(=O)Nc2sccc2C#N)n1`, the inhibition was 16.1% (active). Then `Cc1cc(C)c(C)c(S(=O)(=O)N2CCN(C(=O)c3ccc4c(=O)n5c(nc4c3)CCC5)CC2)c1C`, with 0.85%. Consider `CC(C)Cc1cc(C(=O)NCCc2ccccc2)no1`, for which the inhibition is 8.87% (active). Next, `O=C(O)c1ccc(N/N=C/c2cn(-c3ccccc3)nc2-c2cccs2)cc1`: 12.7% (active); `O=C1C(C=NCC2CCCO2)=C(O)c2ccccc21` (stereo unspecified): 7.49% (active).

As for `NS(=O)(=O)c1ccc2nc(NC(=O)C3=COCCO3)sc2c1`, the inhibition was 9.88% (active). Turning to `CCOc1ccc(-c2nnc(-c3ccco3)o2)cc1`, the inhibition was 9.81% (active). Then `Cc1ccc(S(=O)Cc2ccc(C(=O)N3CCN(C4CCCCC4)CC3)o2)cc1` (stereo unspecified), with 5.33% (active); and `Cc1ccnc(NC(=O)CCNS(=O)(=O)c2ccc(C)c(C)c2)c1`, with 14% (active).

Turning to `O=C(Nc1ccccc1)c1ccc2c(c1)OCCCO2`, the inhibition was 15.6% (active). Then `C=CCn1c(SCC(=O)Nc2ccc(NC(C)=O)cc2)nc2sc(C)c(C)c2c1=O`, with -0.94%. Turning to `COC(=O)Nc1nc2ccc(C(=O)C3CC3)cc2[nH]1`, the inhibition is 17.1% (active).

Take `O=C(NCCOc1ccccc1)c1ccccc1F`: the inhibition is 13.3% (active).

Take `COc1ccc(C(=O)NCC[N+](C)(C)C)cc1`: the inhibition was 1.64%. `O=C(Nc1ncccc1O)c1ccc(S(=O)(=O)N2CCCCCC2)cc1`: the inhibition was 7.57% (active). Next, `Cc1ccccc1OCC(=O)Nc1ccc2c(c1)ncn2C`: 8.73% (active); `CCc1ccc2oc(-c3ccc(N)cc3)nc2c1`: 12.2% (active); `CC(=O)Nc1cccc(-c2csc(Nc3cccc(C)n3)n2)c1`: 10.7% (active). Next, `COc1ccc(OCc2cc(C(=O)N3CCCC3)no2)c2ccccc12`: 6.33% (active); `COc1ccc(/C=C/C(=O)Nc2ccc(C34CC5CC(CC(O)(C5)C3)C4)cc2)cc1OC`: 4.27% (active); `Cc1ccc(-n2cc3ccc([N+](=O)[O-])cc3n2)cc1`: 12.1% (active). Then `COC(=O)c1sc(NC(=O)c2ccc(OC)cc2OC)nc1C`, with 13.9% (active); and `COc1ccccc1-c1cc(C(=O)N2CCCCC2)no1`, with 13.3% (active). Consider `CCSc1nnc(NC(=O)c2ccc(C)cc2)s1`, for which the inhibition was 10% (active).

`CC(Oc1ccccc1[N+](=O)[O-])C(=O)N/N=C/c1ccoc1` (stereo unspecified): the inhibition is 1.13%. Next, `Nc1ccc(C(=O)Nc2ccccc2N)cc1`: 94.3% (active); `CCC(=O)Nc1ccc(-c2ccc(N3CCCCC3)nn2)cc1`: 3.57%. On to `Clc1ccc(Nc2nc(-c3cccs3)cs2)nc1`, for which the inhibition is 13.8% (active). In the case of `COc1ccccc1Cc1c(-c2ccc(F)cc2)nc2ccc(C)cn12`, the inhibition is 4.48% (active). For the compound `CCOc1cccc(/C=C/c2ccc3ccccc3n2)c1OC(C)=O`, the inhibition was 10.4% (active). Next, `Cc1nn(-c2ccc([N+](=O)[O-])cc2)c(N)c1-c1ccccc1`: 15.1% (active); `CC(C)c1ccc(Nc2nnc(SCC(=O)c3nnc(-c4ccccc4)o3)s2)cc1`: 7.92% (active). Next, `O=C(c1cc(-c2ccccc2O)on1)N1CCCC1`: 11.2% (active). Then `O=C(Nc1ccc(Cl)c(Cl)c1)c1ccccc1NC(=O)C1CC=CCC1C(=O)O` (stereo unspecified), with 7.46% (active).
